TEAD-YAP block = TEAD-YAP interaction inhibition; 1.4% of 640,000 active; HEK-TIYL cells, TEAD-Gal4/YAP UAS-luciferase luminescence; inhibition, % at 9.12 µM; AID 1259422; in the data active = inhibition above about 32%;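 note: 0% = median of test compound wells and 100% = reference inhibitor wells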
FBW7 activator = activators of human E3 ligase FBW7 | Q969H0 | AlphaScreen FBW7–phospho-cyclin E peptide binding, activator screen | normalized activity (activation), % at 26.1 µM | 0.13% of 650,000 active; in the data active = normalized activity above about 1.9%;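 note: purified mutant Fbw7 with reduced substrate affinity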
GPR151 ag = activates the human receptor GPR151; Q8TDV0; 1% of 650,000 active; PathHunter beta-arrestin GPR151 cells, luminescence; AID 1508602; activation, % at 11.2 µM; in the data active = activation above about 4.9%;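 note: 0% = median of compound wells and 100% = cells with positive control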
Target sequence (Q8TDV0 whole entry, looked up): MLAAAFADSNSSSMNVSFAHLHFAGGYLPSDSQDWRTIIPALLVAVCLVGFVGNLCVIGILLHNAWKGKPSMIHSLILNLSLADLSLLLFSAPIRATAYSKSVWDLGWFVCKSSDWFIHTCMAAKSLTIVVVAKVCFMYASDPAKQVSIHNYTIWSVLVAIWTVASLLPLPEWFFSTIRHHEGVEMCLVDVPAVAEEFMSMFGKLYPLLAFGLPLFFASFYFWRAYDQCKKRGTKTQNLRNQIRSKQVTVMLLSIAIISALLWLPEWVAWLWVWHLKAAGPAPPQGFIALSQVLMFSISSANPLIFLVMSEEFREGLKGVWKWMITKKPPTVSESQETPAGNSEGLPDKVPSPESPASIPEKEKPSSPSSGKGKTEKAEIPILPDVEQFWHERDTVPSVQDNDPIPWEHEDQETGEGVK
MITF inh = inhibitors of human MITF; 0.91% of 650,000 active; inhibition, % at 2.6 µM; AlphaScreen MITF homodimerization, bead proximity signal; AID 1259374; O75030; in the data active = inhibition above about 50%;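 note: 0% = vehicle wells with protein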
Numbers without * were called inactive; ! = a repeat was not active. A selection: hits, their analogues and other compounds. The true share with any hit is near 3.5%.

Screening COc1cc2c(-c3ccccc3Cl)nc3c(c(C)nn3-c3ccccc3)c2cc1OC returned TEAD-YAP block 40.1*, FBW7 activator 0.4, GPR151 ag 0.5 and MITF inh 13.7.
CC(=O)Nc1nnc(SCc2cccc(Cl)c2)s1 was read as TEAD-YAP block -0.7, FBW7 activator 0.2, GPR151 ag -1.1 and MITF inh 13.1.
Screening Cc1cc2c(cc1C)n(C1CC(=O)C3OCC1O3)c(=S)n2Cc1ccccc1Cl (stereo not given) returned TEAD-YAP block 48.0*, FBW7 activator 0.1, GPR151 ag 2.2 and MITF inh 13.4.
O=C(NCCc1ccccc1)c1ccc(OC2CCN(C(=O)c3ccco3)CC2)cc1 was read as TEAD-YAP block 83.2*, FBW7 activator 0.0, GPR151 ag -0.8 and MITF inh -12.7.
For O=[N+]([O-])c1cc(CN2CCC(c3ccccc3)C2)c(O)c2ncccc12 (stereo not given) the results were TEAD-YAP block 32.1*, FBW7 activator -0.9, GPR151 ag 1.7 and MITF inh 55.4*.
`O=C(NNC(=S)NCC1CCCO1)C(Sc1ccccc1)c1ccccc1` (stereo not given) gave TEAD-YAP block 0.9, FBW7 activator 2.2*, GPR151 ag 1.2 and MITF inh 1.6.
`CC(=O)NC(C(=O)OCC(=O)N(c1ccccc1)c1ccccc1)C(C)C` (stereo not given) gave TEAD-YAP block -6.9, FBW7 activator 0.0, GPR151 ag -0.3 and MITF inh 8.0.
Screening COc1cc(SC)ccc1C(=O)Nc1nc2ccc(S(C)(=O)=O)cc2s1 returned TEAD-YAP block 46.5*, FBW7 activator 0.1, GPR151 ag -1.1 and MITF inh 5.4.
For CCOC(=O)c1c(NC(=O)c2ccc(C(F)(F)F)cc2)sc2c1CCCC2 the results were TEAD-YAP block -1.6, FBW7 activator 0.2, GPR151 ag -0.6 and MITF inh 3.8.
`NS(=O)(=O)c1cccc2c1c([N+](=O)[O-])cc1[nH]c(=O)c(=O)[nH]c12` gave TEAD-YAP block -2.1, FBW7 activator 0.8, GPR151 ag -0.1 and MITF inh 69.1*!.
CCN(CC)S(=O)(=O)c1ccc2c(c1)N(CC(=O)N1CCOCC1)C(=O)CO2 was read as TEAD-YAP block 7.5, FBW7 activator 0.3, GPR151 ag 0.2 and MITF inh -0.1.
For CCOc1ccc(C2NN=C(c3ccccc3)S2)cc1 (stereo not given) the results were TEAD-YAP block 70.9*, FBW7 activator 0.1, GPR151 ag -5.5 and MITF inh 1.4.
For Cc1nnc(SCC(=O)Nc2ccc(Cl)c([N+](=O)[O-])c2)s1 the results were TEAD-YAP block 13.6, FBW7 activator -0.2, GPR151 ag -1.4 and MITF inh -2.8.
CC(C)(C)c1ccc(Oc2c(C(F)(F)F)oc3c(CN4CCCC4)c(O)ccc3c2=O)cc1 was read as TEAD-YAP block 36.1*, FBW7 activator 0.2, GPR151 ag -0.1 and MITF inh 10.4.
`Cc1ccc(C#N)c(SCc2nnc(-c3ccc(Cl)cc3)o2)n1` gave TEAD-YAP block 68.2*, FBW7 activator 0.1, GPR151 ag -0.4 and MITF inh 15.5.
O=C(Nc1nc2ccc(C(=O)N3CCOCC3)cc2s1)c1cccs1 was read as TEAD-YAP block 41.8*, FBW7 activator 0.2, GPR151 ag -9.5 and MITF inh 14.9.
`Cn1cccc1/C=C1\CCc2ccccc2C1=O` gave TEAD-YAP block 63.9*, FBW7 activator -0.5, GPR151 ag -8.0 and MITF inh 6.7.
For Nc1nc(Nc2ccccc2)nc2c1ncn2-c1ccsc1 the results were TEAD-YAP block 37.2*, FBW7 activator 0.0, GPR151 ag -1.5 and MITF inh 13.3.
`Cc1ccccc1OCC(=O)Nc1nccs1` gave TEAD-YAP block 49.7*, FBW7 activator 0.0, GPR151 ag -9.7 and MITF inh 2.9.
Screening O=C(CN1C(=O)c2ccccc2C1=O)NCC1COc2ccccc2O1 (stereo not given) returned TEAD-YAP block -1.0, FBW7 activator -0.3, GPR151 ag -1.8 and MITF inh 0.8.
Screening O=C(NCc1cccc(Oc2ccc(F)cc2)c1)c1cccnc1 returned TEAD-YAP block -49.8, FBW7 activator 0.3, GPR151 ag -0.6 and MITF inh -1.8.
O=C(O)CCn1c(SCc2cc(=O)n3cc(Br)ccc3n2)nc2ccsc2c1=O was read as TEAD-YAP block 2.2, FBW7 activator 0.0, GPR151 ag 1.2 and MITF inh 1.2.
For CCOC(=O)N1CCc2c(sc(NC(=O)c3ccccc3)c2C#N)C1 the results were TEAD-YAP block 51.0*, FBW7 activator 0.3, GPR151 ag 0.9 and MITF inh 10.5.
Cc1ccc(/C=N/Nc2nncc(-c3ccccc3)n2)o1 was read as TEAD-YAP block -41.5, FBW7 activator -0.9, GPR151 ag -1.1 and MITF inh -3.9.
`Nc1nc(Nc2ccc(N3CCOCC3)cc2)cc(-c2csc3ccccc23)n1` gave TEAD-YAP block -32.0, FBW7 activator -0.1, GPR151 ag -1.0 and MITF inh 15.3.
`Cc1cc(C(=O)N/N=C2\CCCC(=O)C2)c2ccccc2n1` gave TEAD-YAP block 39.8*, FBW7 activator 0.0, GPR151 ag -0.3 and MITF inh -6.7.
`Fc1ccccc1C1Oc2ccccc2C2=C1C(c1cccnc1)n1nnnc1N2` (stereo not given) gave TEAD-YAP block -1.8, FBW7 activator 0.1, GPR151 ag 0.7 and MITF inh 6.7.
CCOc1cc(CN2CCN(S(=O)(=O)CC)CC2)ccc1OC was read as TEAD-YAP block 3.0, FBW7 activator 0.0, GPR151 ag 0.1 and MITF inh 34.8.
For CC(C)N(CCNc1nc(Nc2ccccn2)nc2c1ncn2-c1ccsc1)C(C)C the results were TEAD-YAP block 28.2, FBW7 activator 0.0, GPR151 ag -2.2 and MITF inh 1.4.
Screening Clc1cccc(OCCn2cncn2)c1Cl returned TEAD-YAP block -4.7, FBW7 activator 0.1, GPR151 ag 0.6 and MITF inh 46.6.
`CC(=O)c1cc2c(cc1NS(=O)(=O)c1ccc(C(C)(C)C)cc1)OCO2` gave TEAD-YAP block -4.0, FBW7 activator -0.1, GPR151 ag 0.3 and MITF inh 3.5.
For Cc1cnc(Nc2ccncc2)nc1NCc1cccc(C(F)(F)F)c1 the results were TEAD-YAP block 45.2*, FBW7 activator -0.1, GPR151 ag 1.9 and MITF inh 7.3.
COc1ccc(-c2nsc3c(N4CCN(C)CC4)ncnc23)cc1 was read as TEAD-YAP block 37.8*, FBW7 activator 0.0, GPR151 ag 0.1 and MITF inh -8.5.
OCc1nc2ccc(Cc3ccc4nc(CO)[nH]c4c3)cc2[nH]1 was read as TEAD-YAP block 14.2, FBW7 activator 0.0, GPR151 ag 4.3 and MITF inh 3.1.
